Experimental data from PubChem BioAssay AID624330 (Southern Research Specialized Biocontainment Screening …, 2012).
The whole screen tested about 340,000 compounds, of which about 2,100 (0.62%) were called active.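 The calls were made as follows: active = first-screen hits whose inhibition reached a set limit at any dose in the follow-up dose series; inconclusive = inhibition above the set first-screen limit but never retested; inactive = the rest.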 The list is a sample of the results. Entries with a potency or affinity are not part of this list.

target: Rac GTPase-activating protein 1 (Homo sapiens) (UniProt Q9H0H5); test: blockers of MgcRacGAP-driven Rac1 GTP hydrolysis – biochemical, ADP Hunter fluorescence, primary and confirmatory, confirmation (AID 624330); settings: MgcRacGAP-stimulated Rac1 GTP hydrolysis, at 30 µM, hits give high values, GST-tagged Rac1 F28L mutant substrate;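 also: fluorescence reports GDP produced by GAP-driven GTP hydrolysis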
Sequence (Q9H0H5 whole entry, looked up): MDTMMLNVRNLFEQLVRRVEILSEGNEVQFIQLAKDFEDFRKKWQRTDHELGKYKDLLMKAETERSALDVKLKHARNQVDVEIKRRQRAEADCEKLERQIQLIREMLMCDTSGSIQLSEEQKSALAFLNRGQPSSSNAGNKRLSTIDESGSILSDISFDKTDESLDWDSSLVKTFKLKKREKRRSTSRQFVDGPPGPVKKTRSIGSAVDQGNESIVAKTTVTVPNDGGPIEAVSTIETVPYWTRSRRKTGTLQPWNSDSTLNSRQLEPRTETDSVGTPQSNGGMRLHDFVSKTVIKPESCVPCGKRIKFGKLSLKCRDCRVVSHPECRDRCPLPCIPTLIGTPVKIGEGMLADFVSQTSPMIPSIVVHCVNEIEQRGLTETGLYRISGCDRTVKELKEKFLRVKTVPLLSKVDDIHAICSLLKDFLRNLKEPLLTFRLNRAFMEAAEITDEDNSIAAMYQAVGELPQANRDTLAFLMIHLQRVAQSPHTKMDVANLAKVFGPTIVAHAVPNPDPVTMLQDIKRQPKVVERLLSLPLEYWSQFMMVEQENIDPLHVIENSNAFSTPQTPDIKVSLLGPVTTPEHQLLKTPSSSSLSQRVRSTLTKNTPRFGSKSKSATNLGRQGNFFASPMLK

inhibition, inactive:
CCN(CC)S(=O)(=O)c1cccc(C(=O)NN2Cc3ccccc3C2=N)c1 -4.56%
C=CCn1c(SCC(=O)NNC(=O)Nc2ccc(C)cc2)nnc1-c1ccccc1 1.01%
C=CCn1c(SCC(=O)Nc2ccc3c(c2)OCO3)nnc1-c1ccccc1 6.23%
CCn1c(SCC(=O)Nc2cc(C)on2)nnc1-c1cccc(C)c1 7.99%
CCn1c(SCC(=O)Nc2ccc(C)cc2)nnc1-c1ccc(O)cc1 5.22%
Cc1csc(=O)n1CCC(=O)OCC(=O)Nc1ccc(Cl)cn1 4.45%
CCOc1ccc(S(=O)(=O)N/N=C(\C)C2CCCCC2)cc1 3.81%
CCCCOc1ccc(/C=N/NC(=O)c2csc(C)c2C)cc1 16.6%
COc1cccc(-n2nnc3c(=O)n(CC(=O)N4CCC(C)CC4)cnc32)c1 11.4%
CCOc1ncccc1C(=O)OCC(=O)NCc1ccccc1 5.95%
O=C(CN1CCCCC1)Nc1ccccc1-c1ccccc1 6.84%
O=C(CN1CCN(C2CCCCC2)CC1)Nc1cccc2ccccc12 15.3%
Cc1cc(C)cc(OCC(=O)N2CCN(c3ncccn3)CC2)c1 1.56%
COc1ccc(CC(=O)Oc2cc(C)ccc2C)cc1 4.1%
COc1ccc(N(C(=O)COc2cccc(C)c2)S(=O)(=O)c2ccc(C)cc2)cc1 7.24%
COc1ccc(OC(=O)COc2ccc(Cl)cc2)cc1 10.7%
Cc1ccc(OC(=O)COc2ccccc2C)cc1 9.41%
Cc1cccc(OCC(=O)Oc2ccc(Cl)cc2)c1 14.7%
Cc1ccc(OCC(=O)Oc2ccc(C(C)C)cc2)cc1 15.2%
Cc1ccc(C(=O)C[n+]2ccc(-c3nnc4n3CCC4)cc2)cc1 -12.9%
CN(C(=O)CSc1nnc(-c2ccccc2F)n1N)C1CCCCC1 4.13%
Cc1noc(C)c1NC(=O)NCCN1CCN(Cc2ccccc2)CC1 11.3%
CCOc1ccc2[nH]c(=O)c(CN(CCN3CCCC3)C(=S)Nc3ccccc3OC)cc2c1 3.77%
C=CCc1ccccc1OCC(=O)N/N=C/c1ccc(OC(C)=O)cc1OC(C)=O -0.28%
C1=CC2=NC34CCCCC3CC3=C(CCCC3)N4C2=CC1=NC1CCCCC1 (centres undefined) 11.1%
CCOc1ccc(NC(=O)NC2CCCc3ccccc32)cc1 (centres undefined) 13.3%
COc1ccc(CNC2CCCc3ccccc32)cc1OC (centres undefined) 6.79%
CCOc1ccc(N=Nc2ccc(O)c3ncccc23)cc1 5.89%
CCOc1ccc2[nH]c3ncccc3c(=O)c2c1 3.15%
COc1cc(/C=N/NC(=O)c2cc(C)oc2C)cc(OC)c1OC -1.5%
COc1ccc(/C=N/NC(=O)c2ccoc2C)cc1OC 6.81%
COc1cc(/C=N/NC(=O)c2cc(C)oc2C)ccc1OCc1ccccc1 5.24%
COc1ccc(/C=N/NC(=O)c2cc(C)oc2C)cc1OC 3.85%
COc1cc(/C=N/NC(=O)c2ccoc2C)cc(OC)c1O 21.6%
COc1ccc(/C=N/NC(=O)c2cc(C)oc2C)cc1OCc1ccccc1 11.1%
Cc1ccc(S(=O)(=O)N2CCN(C(=O)c3ccco3)CC2)c(C)c1 6.61%
CC(=O)Nc1ccc(S(=O)(=O)N2CCCC3CCCCC32)cc1 (centres undefined) 2.55%
COCCCNC(=O)CC1C[C@H](C(=O)N2CCOCC2)[C@@]2(CCC3CCCC3)c3[nH]c4ccc(OC)cc4c3CCN2C1=O (some centres undefined) 3.79%
O=C(NC1CCN(Cc2ccc(Cl)cc2Cl)CC1)c1ccccc1 5.03%
Cn1c(C(=O)N2CCCC(Nc3ccc(F)cc3)C2)cc2ccccc21 (centres undefined) -8.53%
O=C(O)c1cccc(S(=O)(=O)Nc2ccccc2C(=O)NCCc2ccccc2)c1 4.14%
Fc1cccc(CNCc2ccc3c(c2)OCO3)c1 3.78%
COc1cc(C(=O)NCCc2ccc3c(c2)OCO3)cc(OC)c1OC -4.93%
COc1cc(CC(=O)NCc2ccc3c(c2)OCO3)cc(OC)c1OC 4.17%
COc1cccc(CNCc2ccc3c(c2)OCO3)c1 31.8%
CC1(C)CC(=O)C=C(c2cccc(OC(=O)c3ccc(-c4ccccc4)cc3)c2)C1=O 11.9%
CCOc1ccc(NC(=O)CN2CCN(c3ccc(F)cc3)CC2)cc1S(=O)(=O)N1CCCC1 10.6%
CN(CC(O)COc1ccc(S(=O)(=O)N2CCOCC2)cc1)C1CCCCC1 (centres undefined) 10.6%
O=C(CSc1nnnn1Cc1ccccc1)Nc1cccc(F)c1 8.78%
Nc1ccc(C(=O)C(=O)c2ccc(N)cc2)cc1 6.66%
N=C(N)c1ccc(N)cc1 10.7%
CC(NC(=O)COc1cccc(Br)c1)C(=O)O (centres undefined) 3.37%
CCc1sc(C(=O)Nc2ccc(N3CCOCC3)cc2)cc1C 9.93%
CCOC(=O)/C(C#N)=C\C=C1C=CN(C)C=C1 10.4%
CN1C(=S)SC(N(O)C=C2C=CC(=O)C=C2)C1(C)C (centres undefined) 24.5%
COc1ccc(C(CNC(=O)c2ccc(NS(=O)(=O)c3ccc4c(c3)OCCO4)cc2)N(C)C)cc1 (centres undefined) -0.2%
CCC(C)(c1ccc(C=O)s1)c1ccc(C=O)s1 6.23%
COc1ccc2c(CC(=O)NNC(=O)c3cccs3)coc2c1 5.91%
Cc1ccc2c(CC(=O)NCc3cccs3)coc2c1 3.76%
Cc1ccc2c(CC(=O)NNC(=O)c3ccccc3O)coc2c1 -8.73%
Cc1ccc2c(CC(=O)NNC(=O)c3ccccc3)coc2c1 6.09%
CN(C)CC1(c2ccccc2)CCCC1 -6.5%
CC1CCCCN1C(=S)Nc1ccc(OC(F)F)cc1 (centres undefined) 2.05%
O=c1[nH]c2ccccc2cc1CN(Cc1ccco1)S(=O)(=O)c1ccccc1 5.99%
